# Inconclusive results are not listed. A number with no mark means an inactive call. The source made the active and inactive calls. Calls come from the whole dose curve; as a rule, active = well fitted curve in the direction sought with a large enough effect; inconclusive = small, poorly fitted or top-dose-only effect, or another doubt; inactive = no such curve, though single readings can be large; an effect the other way counts as inactive or inconclusive.
# Columns and labels:
# [1] = Quantitative High-Throughput drug screen in 47 multiple myeloma cell lines against the NCATS MIPE library collection: KMS12BM_JCRB cell viability assay (AID 1918971); note: nearly all actives have a fitted effect of over 35% in size
# Summary of the method: (§1)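 Approved and investigational drugs from MIPE 4.0 were added by pin tool to 500 cells per well. After 48 hours at 37C, ATP-based CellTiter-Glo luminescence indicated remaining viability.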
# [2] = Quantitative High-Throughput drug screen in 47 multiple myeloma cell lines against the NCATS MIPE library collection: KMS12PE_JCRB cell viability assay (AID 1918972); note: nearly all actives have a fitted effect of over 30% in size
# Summary of the method: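 CellTiter-Glo luminescence (ATP) after 48 h compound exposure, 37C/5% CO2; 500 cells/well; MIPE 4.0 approved/investigational drugs pinned in; DMSO = 100%, media only = 0% viability.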
# [3] = Quantitative High-Throughput drug screen in 47 multiple myeloma cell lines against the NCATS MIPE library collection: KMS20_JCRB cell viability assay (AID 1918973); note: nearly all actives have a fitted effect of over 45% in size
# Summary of the method: (§2)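 CellTiter-Glo ATP luminescence gave viability after 48 h compound treatment at 37C of 500 multiple myeloma cells per well. Normalisation used DMSO-only wells as 100% and media-only wells as 0% viability; primary qHTS of approved and investigational drugs.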
# [4] = Quantitative High-Throughput drug screen in 47 multiple myeloma cell lines against the NCATS MIPE library collection: KMS21BM_JCRB cell viability assay (AID 1918974); conditions: ATP luminescence, 48 h; viability: at 45.8 µM (top of the series)
# Summary of the method: as §2
# [5] = Quantitative High-Throughput drug screen in 47 multiple myeloma cell lines against the NCATS MIPE library collection: KMS26_JCRB cell viability assay (AID 1918975); note: nearly all actives have a fitted effect of over 45% in size
# Summary of the method: as §1
# [6] = Quantitative High-Throughput drug screen in 47 multiple myeloma cell lines against the NCATS MIPE library collection: MMM1_PLB cell viability assay (AID 1918976); note: nearly all actives have a fitted effect of over 35% in size
# Summary of the method: (§3)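 500 cells/well; MIPE 4.0 drugs pin-transferred; 48 h, 37C, 5% CO2. CellTiter-Glo, 5 min RT, luminescence. Controls: DMSO 100%, media 0%.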
# [7] = Quantitative High-Throughput drug screen in 47 multiple myeloma cell lines against the NCATS MIPE library collection: MOLP8_DSMZ cell viability assay (AID 1918977); note: nearly all actives have a fitted effect of over 45% in size
# Summary of the method: as §3
# [8] = Quantitative High-Throughput drug screen in 47 multiple myeloma cell lines against the NCATS MIPE library collection: NCIH929_DSMZ cell viability assay (AID 1918978); note: nearly all actives have a fitted effect of over 35% in size
# Summary of the method: as §3
# [9] = Quantitative High-Throughput drug screen in 47 multiple myeloma cell lines against the NCATS MIPE library collection: OCIMY1_PLB cell viability assay (AID 1918979); note: nearly all actives have a fitted effect of over 35% in size
# Summary of the method: as §3
# [10] = Quantitative High-Throughput drug screen in 47 multiple myeloma cell lines against the NCATS MIPE library collection: MM1S_ATCC cell viability assay (AID 1918980); note: nearly all actives have a fitted effect of over 45% in size
# Summary of the method: as §3
# [11] = Quantitative High-Throughput drug screen in 47 multiple myeloma cell lines against the NCATS MIPE library collection: MM1R_ATCC cell viability assay (AID 1918981); note: nearly all actives have a fitted effect of over 35% in size
# Summary of the method: as §3
# [12] = Quantitative High-Throughput drug screen in 47 multiple myeloma cell lines against the NCATS MIPE library collection: LP1_DSMZ cell viability assay (AID 1918982); note: nearly all actives have a fitted effect of over 35% in size
# Summary of the method: as §3
# [13] = Quantitative High-Throughput drug screen in 47 multiple myeloma cell lines against the NCATS MIPE library collection: KMS28PE_JCRB cell viability assay (AID 1918983); note: nearly all actives have a fitted effect of over 35% in size
# Summary of the method: as §3
# [14] = Quantitative High-Throughput drug screen in 47 multiple myeloma cell lines against the NCATS MIPE library collection: L363_DSMZ cell viability assay (AID 1918984); conditions: L363 myeloma viability, CellTiter-Glo ATP luminescence, 48 h; viability (% of control): at 45.8 µM (top of the series); note: nearly all actives have a fitted effect of over 40% in size
# Summary of the method: as §3
# [15] = Quantitative High-Throughput drug screen in 47 multiple myeloma cell lines against the NCATS MIPE library collection: KMS34_JCRB cell viability assay (AID 1918985); note: nearly all actives have a fitted effect of over 40% in size
# Summary of the method: as §3
# [16] = Quantitative High-Throughput drug screen in 47 multiple myeloma cell lines against the NCATS MIPE library collection: OCIMY7_PLB cell viability assay (AID 1918987); conditions: OCI-MY7 myeloma viability, CellTiter-Glo ATP, 48 h; viability (% of DMSO): at 45.8 µM (top of the series); note: nearly all actives have a fitted effect of over 65% in size
# Summary of the method: as §3
# [17] = Quantitative High-Throughput drug screen in 47 multiple myeloma cell lines against the NCATS MIPE library collection: OCIMY5_PLB cell viability assay (AID 1918988); note: nearly all actives have a fitted effect of over 65% in size
# Summary of the method: as §3
# [18] = Quantitative High-Throughput drug screen in 47 multiple myeloma cell lines against the NCATS MIPE library collection: OPM1_PLB cell viability assay (AID 1918989); note: nearly all actives have a fitted effect of over 40% in size
# Summary of the method: as §3
# [19] = Quantitative High-Throughput drug screen in 47 multiple myeloma cell lines against the NCATS MIPE library collection: SKMM1_PLB cell viability assay (AID 1919863); conditions: SKMM1 myeloma viability, CellTiter-Glo ATP, 48 h; viability: stronger effect = lower value; note: nearly all actives have a fitted effect of over 35% in size
# Summary of the method: as §3
# [20] = Quantitative High-Throughput drug screen in 47 multiple myeloma cell lines against the NCATS MIPE library collection: U266_ATCC cell viability assay (AID 1919864); note: nearly all actives have a fitted effect of over 35% in size
# Summary of the method: as §3
# Potency is the fitted concentration of half-maximal effect.
smiles,measurement,setting,value
COC(=O)Nc1ccc(-c2nc(N3CCOCC3)c3cnn(C4CCN(C(=O)OC)CC4)c3n2)cc1,Potency,[1],0.935 µM (active)
same,Potency,[2],1.66 µM (active)
same,Potency,[3],0.0148 µM (active)
same,Potency,[4],0.0526 µM (active)
same,Potency,[5],1.66 µM (active)
same,Potency,[6],0.418 µM (active)
same,Potency,[7],1.48 µM (active)
same,Potency,[8],0.0372 µM (active)
same,Potency,[9],5.26 µM (active)
same,Potency,[10],0.0066 µM (active)
same,Potency,[11],0.743 µM (active)
same,Potency,[12],0.235 µM (active)
same,Potency,[13],1.18 µM (active)
same,Potency,[14],0.0935 µM (active)
same,Potency,[15],1.05 µM (active)
same,Potency,[16],0.0235 µM (active)
same,Potency,[17],1.18 µM (active)
same,Potency,[18],0.372 µM (active)
same,Potency,[19],11.8 µM (active)
same,Potency,[20],1.32 µM (active)
NC1(C(=O)N[C@@H](CCO)c2ccc(Cl)cc2)CCN(c2ncnc3[nH]ccc23)CC1,Potency,[1],inactive
same,Potency,[2],0.418 µM (active)
same,Potency,[3],1.18 µM (active)
same,Potency,[5],0.209 µM (active)
same,Potency,[6],0.0105 µM (active)
same,Potency,[8],0.0833 µM (active)
same,Potency,[10],0.0833 µM (active)
same,Potency,[11],0.148 µM (active)
same,Potency,[13],0.372 µM (active)
same,Potency,[14],0.235 µM (active)
same,Potency,[15],8.33 µM (active)
same,Potency,[16],3.72 µM (active)
same,Potency,[17],5.26 µM (active)
same,Potency,[18],1.48 µM (active)
same,Potency,[19],5.9 µM (active)
CN(C)CCOc1ccc(-c2nc(-c3ccc4c(c3)CCC4=NO)c(-c3ccncc3)[nH]2)cc1,Potency,[1],20.9 µM (active)
same,Potency,[2],10.5 µM (active)
same,Potency,[3],6.62 µM (active)
same,Potency,[4],7.43 µM (active)
same,Potency,[5],18.7 µM (active)
same,Potency,[6],20.9 µM (active)
same,Potency,[7],14.8 µM (active)
same,Potency,[8],16.6 µM (active)
same,Potency,[9],20.9 µM (active)
same,Potency,[10],18.7 µM (active)
same,Potency,[11],18.7 µM (active)
same,Potency,[12],20.9 µM (active)
same,Potency,[15],13.2 µM (active)
same,Potency,[17],23.5 µM (active)
same,Potency,[18],16.6 µM (active)
same,Potency,[20],26.4 µM (active)
C[C@@]1(C(=O)Nc2ccc(F)nc2)CCCN1c1nc(Nc2cc(C3CC3)[nH]n2)c2cccn2n1,Potency,[1],0.935 µM (active)
same,Potency,[2],0.166 µM (active)
same,Potency,[3],0.0743 µM (active)
same,Potency,[5],0.0066 µM (active)
same,Potency,[6],0.0209 µM (active)
same,Potency,[8],0.0235 µM (active)
same,Potency,[10],0.0469 µM (active)
same,Potency,[11],0.0166 µM (active)
same,Potency,[13],0.0296 µM (active)
same,Potency,[16],0.0743 µM (active)
same,Potency,[17],0.118 µM (active)
same,Potency,[18],1.66 µM (active)
CC(=O)NCCC(=O)N[C@@H](CCC(N)=O)C(=O)N[C@@H](CO)C(=O)N[C@@H](CCC(N)=O)C(=O)N[C@@H](CCC(N)=O)C(=O)N[C@H](C(=O)N[C@@H](Cc1ccccc1)C(=O)N[C@]1(C)CCCCCCC=CCCC[C@@](C)(C(=O)N[C@@H](CCC(N)=O)C(=O)N[C@@H](CC(N)=O)C(N)=O)NC(=O)[C@H](CC(C)C)NC(=O)[C@H](CC(C)C)NC(=O)[C@@H](CCCNC(=N)N)NC(=O)[C@H](Cc2c[nH]c3ccccc23)NC(=O)[C@H](CC(C)C)NC(=O)[C@H](CC(N)=O)NC1=O)[C@H](C)O,Potency,[1],9.35 µM (active)
same,Potency,[2],inactive
same,Potency,[3],18.7 µM (active)
same,Potency,[5],14.8 µM (active)
same,Potency,[6],5.26 µM (active)
same,Potency,[8],23.5 µM (active)
same,Potency,[9],20.9 µM (active)
same,Potency,[10],20.9 µM (active)
same,Potency,[11],26.4 µM (active)
same,Potency,[12],20.9 µM (active)
same,Potency,[13],18.7 µM (active)
same,Potency,[16],20.9 µM (active)
same,Potency,[19],16.6 µM (active)
Cc1nn(Cc2ccccc2Cl)c(C)c1CN(C)CC(O)COc1ccc(Cl)cc1 (centres undefined),Potency,[1],23.5 µM (active)
same,Potency,[2],5.9 µM (active)
same,Potency,[3],11.8 µM (active)
same,Potency,[5],20.9 µM (active)
same,Potency,[6],18.7 µM (active)
same,Potency,[8],23.5 µM (active)
same,Potency,[9],18.7 µM (active)
same,Potency,[11],20.9 µM (active)
same,Potency,[17],10.5 µM (active)
same,Potency,[18],20.9 µM (active)
same,Potency,[19],3.32 µM (active)
same,Potency,[20],18.7 µM (active)
Clc1ccc(COC(Cn2ccnc2)c2ccc(Cl)cc2Cl)c(Cl)c1 (centres undefined),Potency,[1],20.9 µM (active)
same,Potency,[2],18.7 µM (active)
same,Potency,[4],37.2 µM (active)
same,Potency,[5],23.5 µM (active)
same,Potency,[6],16.6 µM (active)
same,Potency,[7],18.7 µM (active)
same,Potency,[8],18.7 µM (active)
same,Potency,[11],23.5 µM (active)
same,Potency,[14],20.9 µM (active)
same,Potency,[17],26.4 µM (active)
same,Potency,[19],20.9 µM (active)
O=C(Nc1cccc(Cl)c1)Nc1ncc(CCNc2ncnc3ccsc23)s1,Potency,[1],6.62 µM (active)
same,Potency,[2],0.662 µM (active)
same,Potency,[5],2.64 µM (active)
same,Potency,[6],16.6 µM (active)
same,Potency,[7],3.72 µM (active)
same,Potency,[8],7.43 µM (active)
same,Potency,[9],5.9 µM (active)
same,Potency,[10],16.6 µM (active)
same,Potency,[11],5.9 µM (active)
same,Potency,[15],6.62 µM (active)
same,Potency,[16],0.264 µM (active)
same,Potency,[17],0.833 µM (active)
same,Potency,[18],6.62 µM (active)
same,Potency,[19],3.32 µM (active)
same,Potency,[20],16.6 µM (active)
COc1ccc(-c2nc3ccc(C4=NNC(=O)CC4C)cc3[nH]2)cc1 (centres undefined),Potency,[1],inactive
same,Potency,[2],inactive
same,Potency,[4],inactive
same,Potency,[5],inactive
same,Potency,[9],inactive
same,Potency,[10],23.5 µM (active)
same,Potency,[11],inactive
same,Potency,[12],inactive
same,Potency,[13],inactive
same,Potency,[14],inactive
same,Potency,[15],inactive
same,Potency,[17],inactive
same,viability,[19],101%
CN(C)N=Nc1nc[nH]c1C(N)=O,Potency,[1],inactive
same,Potency,[2],0.166 µM (active)
same,Potency,[5],20.9 µM (active)
same,Potency,[6],4.69 µM (active)
same,Potency,[8],inactive
same,Potency,[9],inactive
same,Potency,[10],inactive
same,Potency,[12],inactive
same,Potency,[13],inactive
same,Potency,[15],inactive
same,Potency,[17],20.9 µM (active)
same,Potency,[18],4.18 µM (active)
same,viability,[19],140%
same,Potency,[20],inactive
CNC(=O)c1cc(Oc2ccc(NC(=O)Nc3ccc(Cl)c(C(F)(F)F)c3)c(F)c2)ccn1,Potency,[1],18.7 µM (active)
same,Potency,[2],4.69 µM (active)
same,Potency,[4],2.96 µM (active)
same,Potency,[5],23.5 µM (active)
same,Potency,[6],8.33 µM (active)
same,Potency,[7],13.2 µM (active)
same,Potency,[9],23.5 µM (active)
same,Potency,[10],2.09 µM (active)
same,Potency,[11],20.9 µM (active)
same,Potency,[12],16.6 µM (active)
same,Potency,[13],20.9 µM (active)
same,Potency,[18],inactive
same,Potency,[19],20.9 µM (active)
